# Source: PubChem BioAssay
# The full list was thinned out, with hits kept by preference.
# Giardia FBPA inh = qHTS Assay for Inhibitors of Fructose-1,6-bisphosphate Aldolase from Giardia Lamblia; purified Giardia FBPA; AID 2451, 2010; actives 0.71% (n = 290,000); Potency, µM (top dose mostly 59.6 µM), for inactives: top-dose activity, negative = inhibition, actives largely listed as inhibitors; A8B2U2; also: nearly all actives have a fitted effect of over 55% in size
# Target sequence (A8B2U2 whole entry, looked up): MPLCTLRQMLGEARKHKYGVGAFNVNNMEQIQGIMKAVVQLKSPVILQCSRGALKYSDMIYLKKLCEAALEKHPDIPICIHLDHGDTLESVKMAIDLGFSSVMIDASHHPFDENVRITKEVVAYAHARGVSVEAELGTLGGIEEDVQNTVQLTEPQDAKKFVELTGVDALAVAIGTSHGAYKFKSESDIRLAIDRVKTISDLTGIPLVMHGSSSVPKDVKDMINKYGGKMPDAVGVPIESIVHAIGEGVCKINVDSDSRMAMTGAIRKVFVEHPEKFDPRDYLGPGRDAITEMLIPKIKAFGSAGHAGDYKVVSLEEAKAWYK
#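 40 nM FBPA preincubated 10 min at RT with compound (up to 57.5 uM final), then substrate plus GAPDH/TPI/NAD/arsenate coupling and diaphorase/resazurin added. Fluorescence read after 20 min at RT, 525/598 nm.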
# Cruzain Triton = qHTS Assay for Promiscuous and Specific Inhibitors of Cruzain (with detergent) | purified cruzain, Z-FR-AMC fluorescence, 0.01% Triton | Potency, µM, without a hit: max response, negative = inhibition, usual class: inhibitors | actives 0.43% (n = 200,000) | AID 1478, 2009;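 also: plate controls were neutral wells for no effect and buffer without enzyme for full effect; nearly all actives have a fitted effect of over 40% in size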
# Target sequence (P25779 123-467 limits assumed): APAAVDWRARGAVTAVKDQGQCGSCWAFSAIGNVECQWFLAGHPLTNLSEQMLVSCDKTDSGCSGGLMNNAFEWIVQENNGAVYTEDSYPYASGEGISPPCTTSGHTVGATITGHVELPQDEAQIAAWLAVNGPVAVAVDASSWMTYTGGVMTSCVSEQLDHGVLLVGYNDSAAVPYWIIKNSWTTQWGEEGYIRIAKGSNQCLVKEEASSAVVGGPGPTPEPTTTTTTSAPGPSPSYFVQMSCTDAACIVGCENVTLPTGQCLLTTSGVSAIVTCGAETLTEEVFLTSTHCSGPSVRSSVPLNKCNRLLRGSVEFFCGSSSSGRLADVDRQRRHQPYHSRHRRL
#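 Compounds were screened in titration against cruzain (1.5 nM) with 0.01% Triton X-100 to counter colloidal aggregation. Activity was the AMC fluorescence increase over 60 s after adding 2 uM Z-FR-AMC at pH 5.5.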
# Cruzain inh noDet = qHTS Assay for Promiscuous and Specific Inhibitors of Cruzain (without detergent). Potency, µM, for the others: max response, negative = inhibition, actives largely listed as inhibitors. purified cruzain, Z-FR-AMC fluorescence, no detergent. AID 1476, 2009. Cruzipain (Trypanosoma cruzi), P25779. actives 2.3% (n = 200,000);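 also: plate controls were enzyme without inhibitor for no effect and buffer without enzyme for full effect; nearly all actives have a fitted effect of over 40% in size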
#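 Detergent-free condition (0.00005% Triton X-100) in acetate buffer pH 5.5 with DTT. 1.5 nM enzyme and compound were pre-mixed 15 min, then 2 uM Z-FR-AMC substrate added; reaction progress from fluorescence change between first and third reads (60 s).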
# * marks the source's active call; other numbers are inactive results; u = inconclusive; x = no result given; [ ] = another dose, or the depositor's remark. Calls follow the shape of the dose curve; as a rule, active = well fitted curve in the direction sought with a large enough effect; inconclusive = small, poorly fitted or top-dose-only effect, or another doubt; inactive = no such curve, though single readings can be large; an effect the other way counts as inactive or inconclusive. Unless noted, % is scaled to controls: 0 for no effect and ±100 for the full control effect; potency is read from the fitted curve at half-maximal effect.
SMILES,Giardia FBPA inh,Cruzain Triton,Cruzain inh noDet
COc1cc(OC)cc(-c2nnc3n2N=C(c2cc(OC)ccc2OC)CS3)c1,-9%,x,x
Cc1cc(O)ccc1N/C=C1\CCCC1=O,8.9µM*,-5%,-5%
O=S(=O)(c1ccc2nc(Nc3cccc(F)c3)ccc2c1)N1CCCC1,x,-17%,-29%
CCOc1ccc(NC(=O)CC2C(=O)N(c3ccc(Cl)cc3)C(=O)N2Cc2cccs2)cc1 (stereo not given),x,-4%,-18%
CN=C(NC#N)Nc1ccc(C2=NNC(=O)C[C@@H]2C)cc1,10%,2%,3%
CC(=O)NCCNC(=O)CCCn1c(=O)[nH]c2ccsc2c1=O,x,0%,-5%
O=c1[nH][nH]c(=S)n1C1CCCCC1,20µM*,x,x
CCCOc1ccc(Cc2nn3c(=O)/c(=C/c4ccco4)sc3nc2=O)cc1,-2%,-6%,10µM*
CNc1nc(-c2ccccc2)nc(-c2ccccc2)c1C#N,13%,-2%,7.9µM*
CCOc1ccc(N(CC(=O)Nc2ccc(C)c(F)c2)C2=NC3CS(=O)(=O)CC3S2)cc1 (stereo not given),0%,x,x
O=C(NCc1ccccc1)C12CN(Cc3ccccc3)CC1C(c1cccc([N+](=O)[O-])c1)=NO2 (stereo not given),-2%,4%,-26%
CC(C)OCCCNC(=O)Cc1ccc(NC(=O)N2CCCCc3ccccc32)cc1,x,-4%,2%
COc1ccc(CNC(=O)CN2C(=O)CSc3ccc(S(=O)(=O)N4CCCC4)cc32)cc1,x,-1%,-9%
Cc1cc(C)c(S(=O)(=O)Nc2ccc3c4c(cccc24)CC3)c(C)c1,-26%,-3%,20µM*
Cc1ccc(NC(=O)CSc2nnc3c(n2)[nH]c2ccccc23)cc1,-1%,x,x
Nc1ncn([C@H]2O[C@@H](CO)[C@@H](O)[C@@H]2O)c(=O)n1,1%[21.7 µM],2%,-7%
Cc1cccc(CNc2nc(-c3ccc4c(c3)OCO4)nc3ccccc23)c1,-4%,-10%,-15%
Cc1ccc(C)c(NC(=S)NC(NC(=O)Cc2ccccc2)C(Cl)(Cl)Cl)c1 (stereo not given),4%,4%,25µM*
CCc1nn(C(CC)C(=O)NCc2ccc(OC)c(OC)c2)c(=O)c2cc3oc(C)cc3n12 (stereo not given),x,-4%,12%
Cc1ccccc1C(=O)NC(NC(=S)Nc1ccc(S(N)(=O)=O)cc1)C(Cl)(Cl)Cl (stereo not given),-11%,13µM*,-27%
CC(=O)c1c(C)[nH]c(C(=O)Nc2nc(-c3ccc(-c4ccccc4)cc3)cs2)c1C,-3%,-3%,10µM*
CN(C)C(=O)c1cn(-c2ccccc2)nc1-c1cc2ccccc2o1,-17%,x,x
CC(=O)OCC(CO)OC(C)=O (stereo not drawn) (tested in a mixture with another compound),-3%,x,x
O=c1c2ccccc2n2c(-c3ccccc3F)nnc2n1CCc1ccccc1,x,-8%,u
COC(=O)COc1cccc(NC(=O)c2cccc(C)c2)c1,1%,x,x
SMILES,Giardia FBPA inh,Cruzain Triton,Cruzain inh noDet
CCOCCc1nn2c(=O)cc(COC(=O)c3ccc(NC(=O)C(C)(C)C)cc3)nc2s1,x,0%,7%
CCOC(=O)c1ccc(-c2ccc(/C=C(\C#N)C(=O)Nc3c(C)cccc3Cl)o2)cc1,x,-2%,-1%
C1C[C@@H]2CN(CCCN3CCOCC3)[C@@H](C1)O2,x,3%,-2%
CCOC(=O)c1sc(NC(=O)c2cc(-c3ccc(F)cc3)on2)c(C(=O)OCC)c1C,x,-1%,1%
Cc1ccc(S(=O)(=O)c2c(Nc3ccc(C)c(C)c3)sc(C(=O)c3ccc4c(c3)OCO4)c2N)cc1,x,-2%,2.5µM*
CN1CC(C(=O)O)Cc2c1ccc1ccccc21 (stereo not given),10µM*,x,x
COc1cccc(CNC(=O)Cn2nc(N3CCN(c4ccccc4OC)CC3)ccc2=O)c1,x,1%,u
CCCCS(=O)(=O)N1CCc2nc(-c3ccc(OC)cc3C)c3c(c2C1)CO[C@@H](c1ccccc1)C3,2%[12.9 µM],x,x
Cc1cc(Br)ccc1NC(=O)c1cc2c(s1)-c1ccccc1SC2,x,-7%,7.9µM*
CCSc1ncc(Cl)c(C(=O)Nc2ccc(S(=O)(=O)N3CCCCC3)cc2)n1,x,-8%,-5%
CCOc1cc(C2CC(=O)N3CN(C4CCCCC4)CSC3=C2C#N)ccc1O (stereo not given),0.79µM*,-11%,-5%
Cc1ccc(Cl)cc1NC(=O)CN1C(=O)C(C)(C)c2cc(S(=O)(=O)N3CCCCC3)ccc21,x,0%,u
CCCCCCCN,x,4%,1%
COc1cccc(C(=O)N2CC(=O)Nc3ccc(C)cc3C2c2ccc(F)cc2)c1OC (stereo not given),x,-2%,-1%
CC(C)COc1ccc(-c2nn(-c3ccccc3)cc2C(=O)Nc2nccs2)cc1,-1%,-2%,10µM*
O=C(CN1CCN(Cc2ccccc2)CC1)Nc1nc2ccccc2s1,-14%,x,x
O=S(=O)(c1ccc(F)cc1)N1CCN(c2nc(-c3ccc(F)cc3)cs2)CC1,-7%,-1%,10µM*
CCn1ccc2cc(S(=O)(=O)N3CCCN(C(=O)Nc4ccc(C)c(F)c4)CC3)ccc21,x,-5%,u
OC[C@H](S)CS,x,-1%,2%
C/C(CC(=O)N1CCCC1)=N\NC(=O)c1cc2ccccc2cc1O,13µM*,x,x
N#CC1=C(N)Oc2c(ccc3ccccc23)C1c1ccsc1 (stereo not given),u,-12%,-21%
C/C=C(/CC[C@@H](C)[C@H]1CCC2C3=CC[C@H]4[C@H](C)[C@@H](O)CC[C@]4(C)C3CC[C@@]21C)C(C)C (stereo not given in full),6%,8%,3%
COc1ccc(CN2CCN(c3ncccn3)CC2)c(OC)c1,-25%,3%,-2%
COC(=O)C1(C(=O)OC)C[C@@H]2CON=C2[C@H]1c1ccccc1,-3%,-1%,7%
CCOc1ccc(C2c3[nH]c4ccccc4c3CCN2C(=O)CSCc2ccc(F)cc2)cc1 (stereo not given),x,2%,10µM*
SMILES,Giardia FBPA inh,Cruzain Triton,Cruzain inh noDet
N#C/C(=C\c1ccc(OCc2ccc(Cl)cc2Cl)cc1)c1nc2ccccc2[nH]1,x,2%,-11%
CCCc1c(C)c2ccc(O)c(CN3CCN(c4ccc(F)cc4)CC3)c2oc1=O,x,-2%,5%
O=c1cc(CSc2nnnn2-c2ccccc2)nc2scc(-c3ccccc3)n12,-1%,-3%,25µM*
COc1ccc(S(=O)(=O)c2c(Nc3c(C)cccc3C)sc(C(=O)c3ccc4c(c3)OCO4)c2N)cc1,x,-3%,7.9µM*
Nc1nc2c(ncn2C2OC(COC(=O)c3ccccc3)C(OC(=O)c3ccccc3)C2OC(=O)c2ccccc2)c(=O)[nH]1 (stereo not given),-6%,-1%,7.9µM*
COc1cc(OC)cc(C(=O)Oc2ccc(/C=N/Nc3nc4ccccc4s3)cc2OC)c1,-13%,-7%,13µM*
CCN(CC)S(=O)(=O)c1ccc(Cl)c(NC(=O)COC(=O)c2ccc(O)cc2)c1,-1%,x,x
CN(C)CCCNc1oc(/C=C/c2ccc(F)cc2)nc1C#N,x,u,25µM*
COc1ccc(CNc2oc(/C=C/c3cccc(OC)c3)nc2C#N)cc1,x,11%,u
CCOC(=O)c1sc(NC(=O)CSc2nc3c(c(=O)n2-c2ccc(C)cc2)SCC3)c(C(=O)OCC)c1C,-4%,-8%,6.3µM*
O=C(CSc1nc2cc(S(=O)(=O)N3CCOCC3)ccc2o1)NC1CCCc2ccccc21 (stereo not given),4%,-3%,25µM*
O=C(N/N=C/c1ccc(-c2cccc(C(F)(F)F)c2)o1)c1ccccc1O,1%,-6%,10µM*
